Experimental data reported in PubChem BioAssay.
Activity calls are given as the source filed them. Unless noted, no rule for the calls is given here.

Columns and labels:
[1] = system: Wnt5a (protein binding on small-molecule microarray); assay: Wnt5a binders on small-molecule microarray, primary screen, biophysical, 635/667 nm fluorescence (AID 1142); settings: 635 nm fluorescence, higher = more signal;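 also: fluorescence read at 667 nm with signal to noise per printed feature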
[2] = cell viability in Huh7 cells, primary screen, cytotoxicity control for HCV replication inhibitor project, CellTiter-Glo luminescence, basal, 48 h (AID 1143); settings: Huh7 HCV replicon, higher = more signal, called active from +8 up or from −8 down;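 also: Huh7 hepatoma cells carrying a hepatitis C replication reporter with no stimulus; test concentration not given here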
[3] = P. aeruginosa biofilm formation inhibitors, primary screen, PAO1 strain, BacTiter-Glo luminescence, LB-PBS (AID 1144); settings: 12 h, higher = more signal
[4] = CREB reporter modulators without forskolin, primary screen, cell-based, PC12, CRE-LacZ reporter, unstimulated (AID 1145); settings: no forskolin, luminescence, 4.5 h, higher = more signal, called active from +8 up or from −8 down
[5] = CREB reporter modulators under forskolin, primary screen, cell-based, PC12, CRE-LacZ reporter, forskolin-stimulated (AID 1146); settings: luminescence, 4.5 h, higher = more signal, called active from +8 up or from −8 down;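 also: PC12 cells with 6xCRE LacZ reporter stimulated by forskolin 10 µM; beta-galactosidase reporter signal reflecting CREB driven transcription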
[6] = biological target: Streptavidin (Streptomyces avidinii) (UniProt P22629); assay: streptavidin binders on small-molecule microarray, primary screen, artefact control for SMM compound annotation, biophysical, 635/667 nm fluorescence (AID 1147); settings: streptavidin binding, higher = more signal;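 also: signal reflects streptavidin binding to arrayed compounds as a control protein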
Chain of Streptavidin (Streptomyces avidinii) (P22629 whole entry, looked up): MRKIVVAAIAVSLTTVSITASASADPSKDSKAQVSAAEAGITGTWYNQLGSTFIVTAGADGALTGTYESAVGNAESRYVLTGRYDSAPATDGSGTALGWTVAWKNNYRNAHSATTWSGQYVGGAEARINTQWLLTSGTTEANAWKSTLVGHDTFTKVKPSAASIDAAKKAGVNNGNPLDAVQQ

[7] = small-molecule binders of probe aInhba, primary screen, biochemical, small-molecule microarray, 635/667 nm fluorescence (AID 1148); settings: higher = more signal;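 also: score merges 667nm spot fluorescence with signal-to-noise for antibody binding to printed compounds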
[8] = biological target: Torsin-1A (Homo sapiens) (UniProt O14656); assay: torsin A binders from cell lysate, primary screen, small-molecule microarray, wild-type, 635/667 nm (AID 1149); settings: COS7 hTOR1A-WT lysate, 635 nm fluorescence, higher = more signal
Chain of Torsin-1A (Homo sapiens) (O14656 whole entry, looked up): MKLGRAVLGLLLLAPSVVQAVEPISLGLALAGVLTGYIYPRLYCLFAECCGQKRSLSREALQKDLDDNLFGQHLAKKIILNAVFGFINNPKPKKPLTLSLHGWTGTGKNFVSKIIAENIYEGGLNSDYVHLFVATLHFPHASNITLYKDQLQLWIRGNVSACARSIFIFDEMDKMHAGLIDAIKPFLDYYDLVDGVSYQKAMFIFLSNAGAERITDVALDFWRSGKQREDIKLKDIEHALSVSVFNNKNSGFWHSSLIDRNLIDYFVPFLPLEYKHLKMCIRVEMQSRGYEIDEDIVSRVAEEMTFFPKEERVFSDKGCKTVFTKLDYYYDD

[9] = biological target: Torsin-1A (Homo sapiens) (UniProt O14656); assay: small-molecule binders of mutant TOR1A in lysate, primary screen, cell lysate, small-molecule microarray, COS7 lysate, 635/667 nm fluorescence (AID 1150); settings: COS7 hTOR1A mutant lysate, 635 nm fluorescence, higher = more signal;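 also: score pools 667 nm emission and signal to noise measuring lysate protein binding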
[10] = system: Sonic hedgehog protein (Shh); assay: small-molecule binders of Shh protein, primary screen, biochemical, small-molecule microarray, 635/667 nm fluorescence (AID 1151); settings: small-molecule microarray binding, 635 nm fluorescence; higher = more signal;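 also: Shh protein binding to compounds spotted on small-molecule microarray slides; score combines spot fluorescence intensity with signal-to-noise across triplicate slides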
[11] = E. coli DRC41 culture turbidity changes, primary screen, E. coli filamentation inducer project, strain DRC41, OD650, 48 h (AID 1152);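 also: E. coli MC1000 strain DRC41 lacking acrAB efflux pump and sulA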; settings: E. coli DRC41 (acrAB sulA), higher = more signal, called active from +8 up or from −8 down
[12] = small-molecule binders of probe aLefty1, primary screen, biochemical, small-molecule microarray, 635/667 nm fluorescence (AID 1153); settings: higher = more signal;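 also: score merges spot fluorescence with signal-to-noise ratio from the scanned slide images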
[13] = PSAC antagonists in infected red cells, primary screen, cell-based, P. falciparum Indochina, OD700, 1 h (AID 1154); settings: P. falciparum Indochina infected RBC osmotic lysis, higher = more signal, called active from +8 up or from −8 down
[14] = PSAC antagonists in infected red cells, primary screen, cell-based, P. falciparum Indochina, OD700, 2 h (AID 1155);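 also: lysis reports solute entry through the parasite surface anion channel PSAC; channel blockers reduce lysis of infected cells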; settings: P. falciparum Indochina infected erythrocytes, osmotic lysis OD700; higher = more signal, called active from +8 up or from −8 down
[15] = osmotic lysis modulators in infected erythrocytes, primary screen, PSAC antagonist project, cell-based, P. falciparum Indochina, OD700, 3 h (AID 1156); settings: higher = more signal, called active from +8 up or from −8 down
[16] = PSAC antagonists in infected red cells, primary screen, cell-based, P. falciparum Indochina, OD700, 18 h (AID 1157); settings: P. falciparum Indochina infected erythrocytes, osmotic lysis OD700, 18 h; higher = more signal, called active from +8 up or from −8 down
[17] = modulators of S6 phosphorylation in cells, primary screen, cell-based, A549, cytoblot, luminescence, serum-stimulated (AID 1158); settings: A549 phospho-S6 cytoblot, 5 h, higher = more signal;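 also: serum-stimulated A549 lung adenocarcinoma cells; signal is phosphorylated S6 detected by cytoblot immunostaining with HRP secondary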
[18] = biological target: NADPH oxidase 2 (Homo sapiens) (UniProt P04839); assay: NOX2-dependent H2O2 signal modulators, primary screen, NOX inhibitor project, cell-based, HEK293-NOX2, PMA-stimulated, Amplex Red fluorescence (AID 1159); settings: 45 min, higher = more signal, called active from +8 up or from −8 down; also: test concentration not given here
Chain of NADPH oxidase 2 (Homo sapiens) (P04839 whole entry, looked up): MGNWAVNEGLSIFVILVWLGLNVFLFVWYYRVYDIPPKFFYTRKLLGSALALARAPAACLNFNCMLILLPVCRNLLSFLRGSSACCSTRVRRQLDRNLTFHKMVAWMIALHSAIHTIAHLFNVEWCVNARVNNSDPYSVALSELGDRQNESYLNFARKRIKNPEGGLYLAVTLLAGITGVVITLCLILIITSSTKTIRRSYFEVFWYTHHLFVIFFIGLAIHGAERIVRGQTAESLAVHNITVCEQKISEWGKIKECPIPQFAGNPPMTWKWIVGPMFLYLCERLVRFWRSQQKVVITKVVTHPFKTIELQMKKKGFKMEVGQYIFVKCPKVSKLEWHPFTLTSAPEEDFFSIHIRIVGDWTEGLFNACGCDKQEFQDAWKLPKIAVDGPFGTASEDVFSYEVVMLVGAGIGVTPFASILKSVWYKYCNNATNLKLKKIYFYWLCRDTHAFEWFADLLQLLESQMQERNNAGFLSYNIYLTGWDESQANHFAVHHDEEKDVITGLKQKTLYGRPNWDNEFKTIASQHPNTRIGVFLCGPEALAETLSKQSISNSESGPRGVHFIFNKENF

[19] = biological target: NADPH oxidase 4 (Homo sapiens) (UniProt Q9NPH5); assay: NOX4-dependent H2O2 signal modulators, primary screen, NOX inhibitor project, cell-based, HEK293-NOX4, tetracycline-induced, Amplex Red fluorescence (AID 1160); settings: 45 min, higher = more signal, called active from +8 up or from −8 down
Chain of NADPH oxidase 4 (Homo sapiens) (Q9NPH5 whole entry, looked up): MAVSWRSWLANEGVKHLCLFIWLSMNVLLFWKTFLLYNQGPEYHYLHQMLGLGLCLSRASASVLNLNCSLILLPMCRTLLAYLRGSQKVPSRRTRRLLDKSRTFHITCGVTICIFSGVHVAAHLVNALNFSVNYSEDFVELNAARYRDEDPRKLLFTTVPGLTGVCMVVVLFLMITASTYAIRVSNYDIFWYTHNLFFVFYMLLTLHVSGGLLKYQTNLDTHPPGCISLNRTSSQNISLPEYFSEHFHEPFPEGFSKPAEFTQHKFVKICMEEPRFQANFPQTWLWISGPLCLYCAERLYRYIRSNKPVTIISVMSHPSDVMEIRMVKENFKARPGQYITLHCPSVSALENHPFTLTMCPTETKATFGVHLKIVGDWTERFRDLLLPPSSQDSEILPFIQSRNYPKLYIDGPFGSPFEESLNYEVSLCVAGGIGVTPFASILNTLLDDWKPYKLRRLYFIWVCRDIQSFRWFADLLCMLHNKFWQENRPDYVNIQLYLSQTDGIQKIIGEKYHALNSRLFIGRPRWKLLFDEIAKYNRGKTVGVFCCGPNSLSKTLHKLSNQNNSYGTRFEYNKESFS

[20] = biological target: NADPH oxidase 5 (Homo sapiens) (UniProt Q96PH1); assay: NOX5-dependent H2O2 signal modulators, primary screen, NOX inhibitor project, cell-based, HEK293-NOX5, Amplex Red fluorescence (AID 1161); settings: HEK293-NOX5, ionomycin, 45 min, higher = more signal
Chain of NADPH oxidase 5 (Homo sapiens) (Q96PH1 whole entry, looked up): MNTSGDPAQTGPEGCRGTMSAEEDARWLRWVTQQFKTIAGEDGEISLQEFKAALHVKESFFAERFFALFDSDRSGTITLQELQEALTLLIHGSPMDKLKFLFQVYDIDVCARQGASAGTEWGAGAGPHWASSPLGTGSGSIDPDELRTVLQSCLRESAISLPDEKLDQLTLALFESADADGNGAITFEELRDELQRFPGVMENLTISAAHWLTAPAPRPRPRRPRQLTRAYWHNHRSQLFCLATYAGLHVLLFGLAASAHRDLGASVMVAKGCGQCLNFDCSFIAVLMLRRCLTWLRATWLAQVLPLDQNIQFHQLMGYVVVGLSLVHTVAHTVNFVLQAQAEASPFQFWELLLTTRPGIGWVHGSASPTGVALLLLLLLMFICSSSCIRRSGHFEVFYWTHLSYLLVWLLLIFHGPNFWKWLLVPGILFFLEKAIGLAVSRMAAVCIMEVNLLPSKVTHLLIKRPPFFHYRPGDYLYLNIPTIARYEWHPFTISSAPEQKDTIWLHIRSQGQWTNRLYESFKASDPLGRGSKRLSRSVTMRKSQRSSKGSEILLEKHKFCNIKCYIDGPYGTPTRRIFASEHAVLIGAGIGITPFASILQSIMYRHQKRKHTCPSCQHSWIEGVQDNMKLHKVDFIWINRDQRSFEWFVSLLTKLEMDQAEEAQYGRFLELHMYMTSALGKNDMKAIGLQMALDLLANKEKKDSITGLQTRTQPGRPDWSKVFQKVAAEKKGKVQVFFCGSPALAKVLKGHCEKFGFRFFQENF

Row | SMILES | composite z-score [1] | z-score [2] | z-score [3] | z-score [4] | z-score [5] | composite z-score [6] | composite z-score [7] | composite z-score [8] | composite z-score [9] | composite z-score [10] | z-score [11] | composite z-score [12] | z-score [13] | z-score [14] | z-score [15] | z-score [16] | z-score [17] | z-score [18] | z-score [19] | z-score [20]
1 | CCCC=C(CCC)[C@@H](NS(=O)(=O)CC)c1ccccc1 | 0.356 | -2.11 (inactive) | 0.932 (inactive) | 0.59 (inactive) | 1.16 (inactive) | 1.08 | 0.279 | 0.252 | 0.0756 | -0.324 | -1.84 (inactive) | 0.443 | 0.19 (inactive) | -0.0273 (inactive) | -1.28 (inactive) | 0.716 (inactive) | -0.259 | -1.32 (inactive) | -2.4 (inactive) | 2.02
2 | COC(=O)c1ccc(OC)c(/C=C\CC(CCc2ccccc2)OC(=O)c2ccncc2)c1 (stereo not given) | -0.272 | -1.66 (inactive) | 1.02 (inactive) | 1.75 (inactive) | 0.455 (inactive) | 0.925 | -0.404 | 0.175 | 0.092 | 1.25 | -0.295 (inactive) | -0.251 | 17.9 (active) | 3.19 (inactive) | 0.533 (inactive) | 0.672 (inactive) | -0.224 | -0.392 (inactive) | 0.67 (inactive) | -0.11
3 | CCC[C@@H]1C[C@@]1(CCC)[C@@H](NC(=O)c1ccco1)c1ccc(Cl)cc1 | -0.114 | -2.99 (inactive) | 0.789 (inactive) | 0.58 (inactive) | 0.974 (inactive) | -0.489 | 0.0074 | -1.5 | -0.94 | -0.323 | -1.37 (inactive) | -0.0035 | 1.85 (inactive) | 0.238 (inactive) | 0.425 (inactive) | 0.469 (inactive) | -0.0915 | -1.46 (inactive) | -3.83 (inactive) | -0.796
4 | O=C1NC(=O)C2C1C=CC(C(O)c1ccc(-c3ccccc3)s1)N2Nc1ccccn1 (stereo not given) | 0.368 | 0.429 (inactive) | -0.505 (inactive) | -0.329 (inactive) | 0.0978 (inactive) | 0.45 | -0.0662 | 0.351 | 0.898 | -0.0564 | -0.513 (inactive) | 0.114 | 2.41 (inactive) | 1.14 (inactive) | 0.216 (inactive) | 1.02 (inactive) | -0.697 | -1.09 (inactive) | -2.3 (inactive) | -1.44
5 | COCCOC(=O)N1C(=O)[C@@]2(c3cc(C#CCNC(N)=O)ccc31)[C@H](c1ccc(OCCO)cc1)N1[C@H](c3ccccc3)[C@H](c3ccccc3)OC(=O)[C@H]1[C@@H]2C(=O)N1CCN(c2ncccn2)CC1 | 0.333 | 0.0075 (inactive) | 0.443 (inactive) | 0.212 (inactive) | 0.675 (inactive) | 0.651 | -0.024 | 0.833 | 0.581 | 0.983 | -0.283 (inactive) | 0.209 | 4.15 (inactive) | 1.81 (inactive) | 0.428 (inactive) | 1.05 (inactive) | 0.537 | 2.29 (inactive) | 0.937 (inactive) | 0.877
6 | C[N+](C)(C)CCCC[C@@H]1NC(=O)[C@@H]2C[C@H](C(=O)O)[C@H](c3cccc(OCCO)c3)N2C1=O | -0.0257 | -0.63 (inactive) | -0.773 (inactive) | -0.671 (inactive) | -0.471 (inactive) | -1.01 | -0.179 | 0.405 | 0.171 | 0.976 | 1.03 (inactive) | -0.286 | 2.2 (inactive) | 0.157 (inactive) | -1.84 (inactive) | 0.276 (inactive) | 1.44 | 1.83 (inactive) | 0.877 (inactive) | 1.01
7 | Cc1ccc(S[C@]2(C(=O)O)CC(=O)N(C3CCCCC3)[C@@H]2c2ccc(CO)cc2)cc1 | 0.219 | -0.0359 (inactive) | -0.78 (inactive) | -0.116 (inactive) | -0.337 (inactive) | 1.28 | 0.112 | -0.284 | -0.249 | -0.265 | 0.858 (inactive) | -0.672 | 2.06 (inactive) | 0.0744 (inactive) | 0.854 (inactive) | 0.0854 (inactive) | -0.158 | 1.09 (inactive) | 0.585 (inactive) | 0.763
8 | COCCOC(=O)N1C(=O)[C@@]2(c3cc(C#CC4(O)CCCCCC4)ccc31)[C@H](C(=O)N1CCc3cc(OC)c(OC)cc3C1)[C@H]1C(=O)O[C@H](c3ccccc3)[C@H](c3ccccc3)N1[C@@H]2c1ccccc1OCCO | 0.855 | -2.18 (inactive) | 1.66 (inactive) | 0.0736 (inactive) | 3.93 (inactive) | 0.149 | 0.448 | 0.0869 | 0.326 | 1.29 | 0.803 (inactive) | 0.496 | 1.39 (inactive) | 1.15 (inactive) | 0.496 (inactive) | 0.655 (inactive) | -0.0095 | 2.73 (inactive) | -0.879 (inactive) | 0.554
